# HCMV antiviral = qHTS Assay for inhibitors of the human cytomegalovirus (HCMV); HFF cells, HCMV-luciferase reporter, 72 h; hits give low values; activity change, negative = inhibition, % at 57.5 µM; 4.5% of 410,000 active; AID 1259415, 2018; in the data active = activity change below about -60%; inconclusive = no clear call, values can overlap the other calls; inactive = above about -39%
#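 After 16 h attachment at 37C, HFF cells received test compound and HCMV-luciferase (1 PFU/cell); reporter luminescence read 72 h later, data normalized against buffer-only and known inhibitor Salinomycin.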
# FMDV inh = High Throughput Screening for Foot and Mouth Disease Virus Antivirals | FMDV antiviral cell-based qHTS | Potency, µM (doses to about 57.9 µM), for inactives: at the top dose activity change, negative = inhibition, most hits filed as inhibitors | 1.2% of 410,000 active | AID 1159524, 2015; calls by dose curve; tested in HEK293T cells; note: read-out not given here; potency is the fitted concentration of half-maximal effect; nearly all actives have a fitted effect of over 45% in size
# FBPA Giardia inh = qHTS Assay for Inhibitors of Fructose-1,6-bisphosphate Aldolase from Giardia Lamblia. 0.71% of 290,000 active. purified Giardia FBPA. Potency, µM (top dose mostly 59.6 µM), for the others: at the highest dose activity, negative = inhibition, most hits filed as inhibitors. AID 2451, 2010; note: potency is the fitted concentration of half-maximal effect; nearly all actives have a fitted effect of over 55% in size
# Target sequence (A8B2U2 whole entry, looked up): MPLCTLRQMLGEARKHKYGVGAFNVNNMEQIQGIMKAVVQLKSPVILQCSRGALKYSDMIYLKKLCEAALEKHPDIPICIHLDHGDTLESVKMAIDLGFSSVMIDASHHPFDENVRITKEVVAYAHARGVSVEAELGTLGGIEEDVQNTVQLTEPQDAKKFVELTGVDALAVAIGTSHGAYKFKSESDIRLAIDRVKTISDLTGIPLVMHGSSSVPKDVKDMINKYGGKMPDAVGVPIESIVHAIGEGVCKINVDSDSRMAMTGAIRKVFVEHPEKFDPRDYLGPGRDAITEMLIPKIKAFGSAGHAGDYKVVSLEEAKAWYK
#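 40 nM FBPA preincubated 10 min at RT with compound (up to 57.5 uM final), then substrate plus GAPDH/TPI/NAD/arsenate coupling and diaphorase/resazurin added. Fluorescence read after 20 min at RT, 525/598 nm.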
# LASV entry inh = qHTS for Inhibitors of binding or entry into cells for Lassa Virus; Lassa virus pseudotype entry inhibition, cell reporter; Potency, µM (series often up to 37.9 µM), for the others: top-dose activity change, negative = inhibition, usual class: inhibitors; 1.2% of 300,000 active; AID 540256, 2011; calls by dose curve; tested in HEK293 cells; note: potency is the fitted concentration of half-maximal effect; nearly all actives have a fitted effect of over 50% in size
# HCV inh = qHTS Assay for Inhibitors of Hepatitis C Virus (HCV); Huh7.5.1 HCVcc-Cre infection, luciferase reporter, 44 h; Potency, µM (top dose mostly 41.8 µM), without a hit: at the highest dose activity change, negative = inhibition, actives largely listed as inhibitors; 3.4% of 340,000 active; AID 651820, 2012; note: potency is the fitted concentration of half-maximal effect
#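 Reporter virus HCVcc-Cre (~0.5 moi) infects cells exposed to compound; seeding density 1,000 cells/well with 4 h settling beforehand. Luminescence, 15 sec read, taken 44 h post-infection following a 15 min RT substrate incubation.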
# Marburg entry inh = qHTS for inhibitors of binding or entry into cells for Marburg Virus; Marburg virus pseudotyped entry inhibition, cell reporter; Potency, µM (top dose mostly 37.8 µM), for the others: at the top dose activity change, negative = inhibition, actives largely listed as inhibitors; AID 540276, 2011; 1.8% of 300,000 active; calls by dose curve; tested in HEK293 cells; note: potency is the fitted concentration of half-maximal effect
# Starred values were filed as active, the others as inactive; ? = inconclusive; nt = no result given; [ ] = remark or other dose. This is a sample that favours compounds with a hit; in the whole collection about 8.3% have one here. Unless noted, calls come from the whole dose curve; as a rule, active = well fitted curve in the direction sought with a large enough effect; inconclusive = small, poorly fitted or top-dose-only effect, or another doubt; inactive = no such curve, though single readings can be large; an effect the other way counts as inactive or inconclusive. % is set by controls: 0 for no effect and ±100 for the full control effect.
SMILES,HCMV antiviral,FMDV inh,FBPA Giardia inh,LASV entry inh,HCV inh,Marburg entry inh
C/C(=N/NC(=O)CNc1ccc(C)cc1)c1ccc(Cl)cc1,-13.2,nt,-3.1%,-33.5%,-10.5%,-7.2%
Cc1ccc(NC(=O)c2cc(S(=O)(=O)NCCC3=CCCCC3)ccc2F)cc1,-83.6*,-21.4%,-2.0%,?,?,?
CCS(=O)(=O)N1CCC(C(=O)Nc2cccc(C(C)=O)c2)CC1,8.5,-8.1%,-0.2%,-2.1%,1.4%,-11.2%
CCC(=O)c1ccc(OCC(O)Cn2c(C)nc3ccccc32)cc1 (centres undefined),-61.7*,?,0.7%,?,?,6.31µM*
COc1ccc(C2SCCN2S(=O)(=O)c2ccc(F)cc2)cc1OC (centres undefined),-19.4,?,-13.3%,2.1%,2.2%,9.0%
CCN1C(=O)C(=Cc2cccc(OC)c2Oc2ccc([N+](=O)[O-])cc2[N+](=O)[O-])SC1=S,-6.0,12.6µM*,-5.3%,?,4.4%,?
Cc1ccccc1-n1c(SCc2cc(=O)n3ccccc3n2)nc2[nH]ncc2c1=O,11.5,-18.9%,-0.9%,16.7%,-12.2%,-21.8%
COc1cc(OC)cc(C(=O)NCC2CCN(C(=O)C(=O)c3cccs3)CC2)c1,7.8,nt,nt,nt,nt,nt
O=C(Nc1ccc(Oc2ccccc2)cc1)c1ccc(F)c(S(=O)(=O)N2CCN(c3cccc(Cl)c3)CC2)c1,-70.3*,?,nt,?,nt,nt
O=C(COc1ccc(Cl)cc1Cl)Nc1ccccn1,-79.6*,1.58µM*,-7.8%,0.517µM*,?,?
O=C(CSc1nc(-c2cccs2)cc(C(F)(F)F)n1)Nc1cc(OCC(F)(F)C(F)F)cc([N+](=O)[O-])c1,-1.2,?,2.0%,?,3.55µM*,?
Cc1ccc(C)c(S(=O)(=O)N2CCCCC2CCNC(=O)C(=O)NCc2ccccc2)c1 (centres undefined),4.4,-0.5%,nt,-29.6%[46.1 µM],22.4µM*,?
CC(C)C[C@H]1CNC(=S)N1C[C@H]1CCCN1C[C@H](Cc1ccccc1)N1C[C@H](Cc2ccc(O)cc2)N(CC2CCCCCC2)C1=S,-83.9*,-22.4%,nt,nt,nt,nt
CO[C@]1(NC(=O)Cc2cccs2)C(=O)N2C(C(=O)O)=C(COC(N)=O)CS[C@H]21,nt,nt,-14.4%[21.7 µM],nt,nt,nt
O=S(=O)(c1cccc(Cl)c1)n1c(/C=C/c2ccccc2Cl)nc2ccccc21,-24.9,-81.0%,nt,?,nt,nt
Cc1cc(=O)n(Cc2ccccc2Cl)c2c1c(C)nn2-c1ccccc1,6.1,-8.2%,nt,14.6%[46.1 µM],nt,nt
NNC(=O)c1[nH]c2ccccc2c1-c1ccccc1,-95.2*,-19.5%,-1.8%,nt,-4.4%,nt
COC(=O)C1=C(C)N(CC2CC2)C(N(C)Cc2ccc(OC)cc2)=NC1c1ccccc1 (centres undefined),nt,nt,nt,nt,nt,-14.1%[14.2 µM]
COC(=O)C1(CCSC)NC(c2ccc(O)cc2)C2C(=O)N(c3ccc4c(c3)OCCO4)C(=O)C21 (centres undefined),38.3,-1.7%,4.0%,-0.6%,10.0%,6.7%
CC(C)OCC(O)CN1CCN(CCN2C(=O)c3cccc4cccc(c34)C2=O)CC1 (centres undefined),-30.2,-17.7%,?,nt,?,nt
CCN(CC)CCNC(=O)c1ccc2c(=O)n3nc(Nc4ccccc4)sc3nc2c1,-90.5*,-7.7%,nt,14.7%[46.1 µM],nt,nt
CCC1C(c2cc(OC)c(OC)c(OC)c2)c2cc3c(cc2OC1N1CCCC1)OCO3 (centres undefined),-2.6,-7.7%,nt,8.91µM*,?,?
OC1(c2ccccc2)CN(c2ccccc2)C2=[N+]1CCS2 (centres undefined),-62.2*,?,24.8%,-5.3%,?,-18.2%
COc1ccc(-c2nc3c(c4c2C[C@H](c2ccccc2)OC4)CN(C(=O)Nc2cccc(C#N)c2)CC3)c(C)c1,nt,nt,1.7%[12.9 µM],?,nt,?
Cc1nc(N)sc1C(=O)N/N=C/c1ccccc1[N+](=O)[O-],82.7,nt,7.1%,nt,nt,nt
SMILES,HCMV antiviral,FMDV inh,FBPA Giardia inh,LASV entry inh,HCV inh,Marburg entry inh
O=C(c1ccc(S(=O)(=O)c2ccccc2Cl)c([N+](=O)[O-])c1)N1CCN(Cc2ccccc2)CC1,-84.9*,11.2µM*,-6.4%,?,?,?
COCCOc1ccc(C(F)(F)F)cc1NC(=O)COC(=O)c1cc([N+](=O)[O-])ccc1N1CCOCC1,?,-13.4%,14.7%,?,?,12.6µM*
CCN1CCCC1CNC(=O)c1cc(N)ccc1OC (centres undefined),14.8,-4.3%,nt,16.3%[46.1 µM],14.9%,14.8%[46.1 µM]
O=C(Nc1nc(-c2ccco2)c(-c2ccco2)s1)c1c(F)cccc1Cl,-19.4,-23.7%,nt,nt,14.1µM*,nt
CC(C)(C)OC(=O)N1CCC(c2c(C(=O)NCCN3CCCC3)cnn2-c2ccc(Cl)cc2)CC1,-16.3,-13.3%,nt,-16.4%[46.1 µM],nt,nt
CCOc1cc(/C=C2\SC(=O)N=C2N)ccc1O,?,-12.2%,4.0%,?,1.5%,?
O=C(NCc1ccccc1)C1CCC(CNc2c(N3CCCCC3)c(=O)c2=O)CC1 (centres undefined),100.9,-7.4%,1.6%,-2.1%,-10.2%[8.37 µM],23.7%
CC(C)=CCN1C(=O)[C@]2(O[C@H](COc3ccccc3)CC3=C2CCC3)c2ccccc21,nt,nt,nt,nt,nt,-4.7%[14.2 µM]
C#CCCOC(=O)N1C2=NC(C(=O)OC)=C(C(=O)OC)[C@@H]3N(CC#CC)c4ccccc4[C@]23C[C@H]1C(=O)OC,nt,nt,8.7%[12.9 µM],nt,nt,nt
Cc1cccc(NC(=O)c2ccc3c(c2)OCCO3)c1,17.8,-37.1%,4.5%,?,-5.7%,7.94µM*
COc1cc2c(C#N)c(N3CCCCC3)nc(N)c2c(N)n1,-3.5,7.0%,2.23µM*,-21.6%,?,-19.5%
CCOCCCN(Cc1ccco1)S(=O)(=O)c1cc2c(cc1Cl)NC(=O)CO2,0.0,-0.5%,nt,-13.0%[46.1 µM],nt,nt
CO[C@H]1COC(=O)[C@H](C)NC(=O)C/C=C\[C@@H](C)[C@H](OC)COC(=O)C/C=C\[C@@H]1C,nt,nt,1.4%[12.9 µM],nt,nt,nt
COc1ccc(/C(O)=C2\C(=O)C(=O)N(CCCN(C)C)[C@H]2c2ccccc2)cc1OC,nt,nt,nt,nt,nt,7.0%
CCNCc1nc2cc(Cl)ccc2c(=O)[nH]1,-69.1*,-8.5%,-19.8%,-0.3%,-24.8%,-6.9%
O=Cc1c[nH]c2ccc(NC(=O)OCc3ccccc3)cc12,-26.7,3.5%,nt,?,-2.1%,12.6µM*
COc1cccc(-c2cn3c(n2)sc2cc(C(=O)NCCCc4ccccc4)ccc23)c1,nt,9.4%,nt,-15.3%[46.1 µM],nt,nt
CCOC(=O)Oc1c(OC)cc(C(=O)O[C@@H]2C[C@@H]3CN4CCc5c([nH]c6cc(OC)ccc56)[C@H]4C[C@@H]3[C@H](C(=O)OC)[C@H]2OC)cc1OC,-67.6*,0.0%,nt,nt,5.62µM*,nt

# Source: PubChem (National Center for Advancing Translational Sciences (NCATS))
